Source: PubChem BioAssay AID463173 (ICCB-Longwood Screening Facility, Harvard Medical School, 2010)
The whole screen tested about 52,000 compounds, of which about 4,300 (8.3%) were called active. Many of the other results were omitted from the sample, so actives are more common in it than they were. Unmarked numbers belong to inactive results. Cut-off read from the data, not from the text of the source: active = survival mostly below about 52% (no sharp cut-off); inactive = mostly above about 56%.

The compounds below were run on DeltatarO mutant (assay: growth inhibition of S. aureus wild type versus tarO mutant, primary screen, teichoic acid synthesis inhibitors, RN4220, OD600 (AID 463173)). Details: OD600, 18 h, stronger effect = lower value, screened at 18.75 µg/mL (by protocol).
For `CC(C)(C)c1ccc(OCC(=O)N(Cc2ccco2)Cc2ccccc2F)cc1`, the survival was 78%. With `Clc1cccc(-n2ncc3c(NCCC4=CCCCC4)ncnc32)c1` the survival was 37% (active). With `CCc1c(C)c2ccc(O)c(CN3CCN(c4ccccc4)CC3)c2oc1=O` the survival was 56% (active). In the case of `COc1cccc(N2CCN(Cc3cc(=O)oc4cc(C)ccc34)CC2)c1`, the survival is reported as 70%. `COc1nc(C)ccc1-c1noc(-c2ccccc2)n1` was tested, and the survival was 102%. Compound `CC(C)CCNC(=O)CN1C(=O)c2cccnc2Oc2ccccc21` has a survival of 85%. In the case of `CCOc1ccccc1NC(=O)C1CCN(S(=O)(=O)c2ccc3c(c2)CCCN3C(C)=O)CC1`, the survival is reported as 75%. For `CCc1ccc(-n2nc(CO)c(C(=O)NCCCc3ccccc3)n2)cc1`, the survival was 95%. With `COc1ccc(C(=O)/C=C/c2cn(CC(O)CN(CC(C)C)CC(C)C)c3ccccc23)cc1OC` (stereo not given) the survival was 91%. `COc1ccccc1NC(=O)CSc1oc(-c2ccccc2)nc1S(=O)(=O)c1ccccc1` was tested, and the survival was 145%. For `Cc1csc2nc(-c3cccc(NC(=O)C(C)C)c3)cn12`, the survival was 73%. With `Cc1cccn2cc(-c3cccc(NS(=O)(=O)c4ccc(Cl)c(Cl)c4)c3)nc12` the survival was 101%. `Cc1cccc(C)c1OCCn1c(C2CC(=O)N(c3cccc(Cl)c3)C2)nc2ccccc21` (stereo not given) was tested, and the survival was 57%. Compound `Cc1cc2c(cc1NC(=O)c1ccccc1Cl)n(C)c(=O)c(=O)n2C` has a survival of 79%. `O=C(COCc1cc(-c2cccs2)on1)N1CCN(c2ccc(F)cc2)CC1` showed a survival of 98%. With `Cc1cc(-c2ccccc2)nc2cc(C(=O)Nc3ccc(Cl)c(Cl)c3)nn12` the survival was 52%. In the case of `Nc1nnc(CCc2ccccc2)s1`, the survival is reported as 80%. Compound `O=C(/C=C/c1ccco1)Nc1ccc(Cl)c(-c2nc3cc(Cl)ccc3o2)c1` has a survival of 65%. For `CCC(C)C(NC(=O)c1cc(C)oc1C)C(=O)O` (stereo not given), the survival was 95%. `COc1ccc(-c2nnc(SCC(=O)Nc3c(C)cccc3C)nc2-c2ccc(OC)cc2)cc1` was tested, and the survival was 92%. Compound `Cc1ccc(OCC(=O)NCC2(N(C)C)CCCCC2)cc1C` has a survival of 83%. `CCn1c(=O)n(-c2ccc(F)cc2)c(=O)c2sc3ccccc3c21` showed a survival of 88%. In the case of `CCCSc1ncc(Cl)c(C(=O)Nc2sc3c(c2C(N)=O)CCCC3)n1`, the survival is reported as 46% (active). In the case of `O=C(CNS(=O)(=O)c1cccs1)N1CCN(c2cccc(C(F)(F)F)c2)CC1`, the survival is reported as 83%. `Fc1ccc(-c2noc3ncnc(NC4CCCCC4)c23)cc1` was tested, and the survival was 67%. Work on `O=C(CCC1N=C2c3ccccc3N=C(SCc3ccc(F)cc3)N2C1=O)N1CCN(c2ccccc2)CC1` (stereo not given) yielded a survival of 57%. `Cc1ccc2oc(=O)n(CCNC(=O)Nc3ccccc3Cl)c2c1` showed a survival of 72%. With `Cc1ccc(C)c(-c2[nH]c3c(c2-c2c(-n4cccc4)n(C)c(=O)[nH]c2=O)c(=O)[nH]c(=O)n3C)c1` the survival was 59% (active). Compound `O=C(CSc1nc(-c2cccs2)nc2cc(=O)[nH]n12)Nc1ccccc1Cl` has a survival of 76%. For `COc1ccc(-c2ccc(CCC(=O)O)n2-c2ccc(Cl)cc2C)cc1`, the survival was 47% (active). In the case of `COCCN1C(=O)N(c2cccc(OC)c2)C(=O)C1CC(=O)Nc1ccccc1` (stereo not given), the survival is reported as 139%. `COC(=O)Nc1c(-c2ccccc2)nc2ccc(C)cn12` showed a survival of 74%. Work on `CC(=O)N1CCCc2cc(S(=O)(=O)N3CCCC(C(=O)Nc4cc(Cl)ccc4C)C3)ccc21` (stereo not given) yielded a survival of 124%. For `COc1ccc(Cn2ccn(CC(=O)Nc3cc(C)ccc3C)c(=O)c2=O)cc1`, the survival was 47% (active). Work on `CCOc1ccccc1NC(=O)c1sc2nc3c(cc2c1N)CN(Cc1ccccc1)CC3` yielded a survival of 63%. Work on `CCc1cccc(OCC(=O)Nc2ccc(S(=O)(=O)Nc3cc(C)nc(C)n3)cc2)c1` yielded a survival of 58%. For `Cc1ccc(C)c(CSc2ccc3nnc(CCNS(=O)(=O)c4ccccc4)n3n2)c1`, the survival was 75%. `CCN(CC)C(=O)c1sc2c(c1C)c(=O)n(-c1ccc(Cl)c(Cl)c1)c(=O)n2Cc1cc(=O)n2ccccc2n1` gave a survival of 112%. `Cc1ccc(-c2nc3ncccc3o2)cc1NC(=O)c1cccc(OCC(C)C)c1` was tested, and the survival was 42% (active). `CCCCCCSc1ncc(C#N)c(N)n1` gave a survival of 84%. For `CCOC(=O)C1=C(c2ccccc2)OC(N)=C(C#N)C1c1ccncc1` (stereo not given), the survival was 87%. `COc1ccccc1-c1ccnc2[nH]n(-c3ccccc3)c(=O)c12` gave a survival of 64%. With `Cc1cc(OC(=O)c2cc(-c3ccc4c(c3)OCCO4)on2)ccc1Cl` the survival was -1% (active). With `Cc1cccc(OC(=O)CSc2nnc(-c3ccc4c(c3)OCO4)o2)c1C` the survival was 72%. `CCOC(=O)c1cc2c(=O)n3ccccc3nc2n(Cc2ccco2)c1=NC(=O)c1ccc(C(C)(C)C)cc1` was tested, and the survival was 36% (active). For `Cc1nc(N2CCOCC2)c2c(C(=O)N3CCN(c4cc(Cl)ccc4C)CC3)c(C)oc2n1`, the survival was 46% (active). `CCCCCn1c(CCCNC(=O)c2ccccc2OC)nc2ccccc21` gave a survival of 53%. `COc1ccc(C2=NN(C(=O)CCC(=O)O)C(c3ccccc3F)C2)cc1OC` (stereo not given) was tested, and the survival was 89%. `Cc1ccc(S(=O)(=O)N(C)c2ccc3sc(C)nc3c2)cc1` gave a survival of 91%. In the case of `Cc1ccc(CNC(=O)c2nc(SCc3ccccc3C)ncc2Cl)cc1`, the survival is reported as 76%. With `CC(=O)c1ccc(N2CCN(C(=O)CCn3cnc4onc(-c5ccc(F)cc5)c4c3=O)CC2)cc1` the survival was -5% (active). With `COc1ccc(-c2nc3ccccc3s2)cc1NC(=O)c1ccccc1F` the survival was 151%. `CCCOc1ccc(-c2nc(SC)[nH]c(=O)c2C#N)cc1OC` showed a survival of 79%. Work on `O=c1oc2c3c(ccc2c2ccccc12)OCN(Cc1ccccc1Cl)C3` yielded a survival of 68%. `Cc1ccc(Cn2ccnc2SCC(=O)NC2CCCC2)cc1` gave a survival of 89%. With `COC(=O)c1cccc(NC(=O)C2CCN(S(=O)(=O)Cc3ccccc3)CC2)c1C` the survival was 77%. In the case of `CC(C)(C)c1ccc(-c2nc(S(=O)(=O)c3ccccc3)c(N3CCOCC3)o2)cc1`, the survival is reported as 37% (active). With `Fc1ccccc1N1CCN(c2ncnc3onc(-c4ccc(Cl)cc4)c23)CC1` the survival was 54% (active). With `CCN(C(=O)Cc1c(C(=O)O)[nH]c2ccccc12)c1ccc(OC)cc1` the survival was 65%. Compound `COc1ccccc1N1CCN(C(=O)Cn2c(=O)n3nc(-c4cccc(F)c4)nc3c3ccccc32)CC1` has a survival of 71%.
